Measurements taken from PubChem BioAssay AID1159580 (chemical genetic matrix, 2015).
Several values for one entry are separate records, joined by “and”; a condition that tells them apart may be missing. Equal values may be shown once. About 2,000 (36%) of roughly 5,500 compounds were called active. About 18% were inconclusive and are not listed. Cut-off read from the data, not from the text of the source: active = normalized growth mostly below about 0.91 (no sharp cut-off); inconclusive = no clear call, values can overlap the other calls; inactive = mostly above about 0.92. This is one part of the list.

Test: chemical genetic growth profiling, strain panel (AID 1159580);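 note: tested at 20 µM; growth read once vehicle control cultures reached saturation at 30 °C; 1 = growth at the plate median or of vehicle wells; lower values mean less growth of the strain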
Details: S. cerevisiae deletion strains, growth OD

Measured: normalized growth

CC[C@@]1(O)C(=O)OCc2c1cc1n(c2=O)Cc2cc3ccccc3nc2-1
inactive: locus YBR021W, strain FUR4, stronger effect = lower value 0.889 | locus YBR171W, strain sec66, stronger effect = lower value 0.949 | locus YBR229C, strain ROT2, stronger effect = lower value 0.982 | locus YBR279W, strain paf1, stronger effect = lower value 0.98 | locus YDL040C, strain nat1, stronger effect = lower value 0.952 | locus YDR150W, strain NUM1, stronger effect = lower value 0.998 | locus YEL061C, strain CIN8, stronger effect = lower value 0.947 | locus YER110C, stronger effect = lower value 0.944 | locus YER111C, strain swi4, stronger effect = lower value 0.97 | locus YER155C, strain BEM2 (second series), stronger effect = lower value 0.887 | locus YGL167C, strain pmr1, stronger effect = lower value 0.95 | locus YHR013C, strain ard1, stronger effect = lower value 0.868 | locus YHR027C, strain rpn1, stronger effect = lower value 0.933 | locus YHR094C, strain hxt1, stronger effect = lower value 0.941 | locus YIL066C, strain RNR3, stronger effect = lower value 0.921 | locus YJL134W, strain LCB3, stronger effect = lower value 0.997 | locus YJL168C, strain set2, stronger effect = lower value 0.961
0.94 (inactive) and 0.843 (active): locus YHR030C, strain SLT2, stronger effect = lower value
active: locus YAL013W, strain DEP1, stronger effect = lower value 0.829 | locus YAL021C, strain ccr4, stronger effect = lower value 0.327 | locus YAL026C, strain drs2, stronger effect = lower value 0.626 | locus YAL030W, strain snc1, stronger effect = lower value 0.813 | locus YBL061C, strain skt5, stronger effect = lower value 0.859 | locus YBR009C, strain hhf1, stronger effect = lower value 0.681 | locus YBR023C, strain chs3, stronger effect = lower value 0.803 | locus YBR231C, strain swc5, stronger effect = lower value 0.696 | locus YCL011C, strain gbp2, stronger effect = lower value 0.577 | locus YCL016C, strain dcc1, stronger effect = lower value 0.134 | locus YCL029C, strain bik1, stronger effect = lower value 0.884 | locus YCL061C, strain MRC1, stronger effect = lower value 0.821 | locus YCL069W, strain vba3, stronger effect = lower value 0.788 | locus YCR088W, strain abp1, stronger effect = lower value 0.747 | locus YDL005C, strain med2, stronger effect = lower value 0.882 | locus YDL035C, strain GPR1, stronger effect = lower value 0.843 | locus YDL074C, strain BRE1, stronger effect = lower value 0.613 | locus YDL101C, strain DUN1, stronger effect = lower value 0.654 | locus YDL134C, strain PPH21, stronger effect = lower value 0.81 | locus YDL185W, strain tfp1, stronger effect = lower value 0.782 | locus YDL192W, strain arf1, stronger effect = lower value 0.838 | locus YDR001C, strain nth1, stronger effect = lower value 0.882 | locus YDR069C, strain doa4, stronger effect = lower value 0.767 | locus YDR101C, strain arx1, stronger effect = lower value 0.897 | locus YDR137W, strain rgp1, stronger effect = lower value 0.74 | locus YDR159W, strain sac3, stronger effect = lower value 0.821 | locus YDR162C, strain NBP2, stronger effect = lower value 0.688 | locus YDR195W, strain ref2 0.538 | locus YDR297W, strain sur2, stronger effect = lower value 0.884 | locus YDR318W, strain mcm21, stronger effect = lower value 0.796 | locus YDR334W, strain swr1, stronger effect = lower value 0.786 | locus YDR335W, strain msn5, stronger effect = lower value 0.841 | locus YDR388W, stronger effect = lower value 0.793 | locus YDR392W, strain spt3, stronger effect = lower value 0.284 | locus YDR502C, strain sam2, stronger effect = lower value 0.803 | locus YEL003W, strain gim4, stronger effect = lower value 0.834 | locus YEL037C, strain rad23, stronger effect = lower value 0.851 | locus YEL061C, strain CIN8 (second series), stronger effect = lower value 0.848 | locus YER015W, strain faa2, stronger effect = lower value 0.784 | locus YER016W, strain bim1, stronger effect = lower value 0.754 | locus YER155C, strain BEM2, stronger effect = lower value 0.837 | locus YER167W, strain BCK2, stronger effect = lower value 0.82 | locus YFR010W, strain ubp6, stronger effect = lower value 0.617 | locus YGL078C, strain dbp3, stronger effect = lower value 0.883 | locus YGL086W, strain mad1, stronger effect = lower value 0.847 | locus YGL173C, strain kem1, stronger effect = lower value 0.882 | locus YGL227W, strain vid30, stronger effect = lower value 0.894 | locus YGL240W, strain doc1, stronger effect = lower value 0.565 | locus YGL248W, strain PDE1, stronger effect = lower value 0.879 | locus YGL253W, strain hxk2, stronger effect = lower value 0.885 | locus YGR135W, strain pre9, stronger effect = lower value 0.878 | locus YGR229C, strain SMI1, stronger effect = lower value 0.384 | locus YGR252W, strain gcn5, stronger effect = lower value 0.655 | locus YHR079C, strain IRE1 (second series), stronger effect = lower value 0.801 | locus YHR079C, strain IRE1, stronger effect = lower value 0.791 | locus YHR129C, strain ARP1, stronger effect = lower value 0.801 | locus YHR142W, strain chs7, stronger effect = lower value 0.772 | locus YHR200W, strain rpn10, stronger effect = lower value 0.711 | locus YIL073C, strain SPO22, stronger effect = lower value 0.598 | locus YIL125W, strain kgd1, stronger effect = lower value 0.774 | locus YIR030C, strain dcg1, stronger effect = lower value 0.826 | locus YJL092W, strain hpr5, stronger effect = lower value 0.22 | locus YJL095W, strain BCK1 (second series), stronger effect = lower value 0.855 | locus YJL095W, strain BCK1, stronger effect = lower value 0.751 and 0.84 | locus YJL115W, strain asf1, stronger effect = lower value 0.132 | locus YJL129C, strain trk1, stronger effect = lower value 0.537 | locus YJL154C, strain vps35, stronger effect = lower value 0.811 | locus YJL164C, strain tpk1, stronger effect = lower value 0.634 | locus YJL166W, strain qcr8, stronger effect = lower value 0.748 | locus YJL187C, strain SWE1 (second series), stronger effect = lower value 0.848 | locus YJL187C, strain SWE1, stronger effect = lower value 0.876 | locus YJR043C, strain POL32, stronger effect = lower value 0.561
